Screening results deposited in PubChem BioAssay by several laboratories.
Compounds with a hit are over-represented: about 4.8% of the library has one in this group of screens.
MPTP inh = permeability transition pore inhibition; AID 602449; 360,000 compounds, 1.4% hits; inhibition, % at 10 µM; isolated mouse mitochondria, Ca2+ swelling absorbance, 30 min;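 active = inhibition of 50% or more, scaled per plate between neutral and stimulator controls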;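 note: 0% = DMSO wells given calcium and 100% = 1 mM EGTA wells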
CSC inhib = cancer stem cell inhibition | cancer stem cell-like cells viability, luminescence | inhibition, % at 7.5 µM | 300,000 compounds, 1.1% hits | AID 2717; in the data active = inhibition above about 75%; inconclusive = no clear call, values can overlap the other calls; tested in HMLE shEcad cells
Beta cell apopt = blocks beta cell apoptosis; 300,000 compounds, 0.8% hits; INS-1E cytokine-induced death, ATP luminescence, 48 h; percent of positive-control rescue, neutral wells zero; protection from apoptosis, % (test concentration not listed);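 active = Every replicate reaches about 75%, or at least half do and their mean reaches it too, limit read from the data; inconclusive = At least half of replicates reach the limit but their mean does not; inactive = Under half of replicates reach the limit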;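 note: 0% = cytokine-treated negative control wells and 100% = positive control rescue; higher means more ATP so stronger rescue from cytokine killing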
Calb FLC = C. albicans growth modulation with fluconazole; 300,000 compounds, 0.57% hits; growth inhibition, % (test concentration not listed); C. albicans CaCi-2 (fluconazole-resistant clinical isolate) + fluconazole, Alamar Blue growth, 48 h;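 active = growth inhibition above about 58% in most replicates, limit read from the data, passing the limit was not always enough; inconclusive = exactly half the replicates above a set limit; inactive = most replicates below a set limit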;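 note: all wells also contain fluconazole at 8 µg/ml as a sub-toxic cotreatment; 0% = median of DMSO wells and 100% = median of geldanamycin control wells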
Mdm2 MdmX PPI = disrupts the human Mdm2-MdmX interaction. SaOS-2 split-luciferase Mdm2/MdmX complementation, luminescence. 330,000 compounds, 3% hits. inhibition, % at 8 µM;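 active = inhibition of at least 50% at 8 µM in the primary screen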
Target sequence (O15151 whole entry, looked up): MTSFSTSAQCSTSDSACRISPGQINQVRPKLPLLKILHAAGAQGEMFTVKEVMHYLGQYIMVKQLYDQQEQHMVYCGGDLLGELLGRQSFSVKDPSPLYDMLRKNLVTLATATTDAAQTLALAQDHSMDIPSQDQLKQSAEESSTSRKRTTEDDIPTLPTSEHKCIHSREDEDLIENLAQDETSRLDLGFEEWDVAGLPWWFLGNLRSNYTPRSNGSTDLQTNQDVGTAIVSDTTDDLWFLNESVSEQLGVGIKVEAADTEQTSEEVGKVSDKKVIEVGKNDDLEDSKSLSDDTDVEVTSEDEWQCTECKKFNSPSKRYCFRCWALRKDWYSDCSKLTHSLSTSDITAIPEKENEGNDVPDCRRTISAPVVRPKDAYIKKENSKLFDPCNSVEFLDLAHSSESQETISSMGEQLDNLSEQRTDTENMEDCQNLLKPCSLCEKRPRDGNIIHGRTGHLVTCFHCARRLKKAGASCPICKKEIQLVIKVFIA
Target sequence (Q00987 whole entry, looked up): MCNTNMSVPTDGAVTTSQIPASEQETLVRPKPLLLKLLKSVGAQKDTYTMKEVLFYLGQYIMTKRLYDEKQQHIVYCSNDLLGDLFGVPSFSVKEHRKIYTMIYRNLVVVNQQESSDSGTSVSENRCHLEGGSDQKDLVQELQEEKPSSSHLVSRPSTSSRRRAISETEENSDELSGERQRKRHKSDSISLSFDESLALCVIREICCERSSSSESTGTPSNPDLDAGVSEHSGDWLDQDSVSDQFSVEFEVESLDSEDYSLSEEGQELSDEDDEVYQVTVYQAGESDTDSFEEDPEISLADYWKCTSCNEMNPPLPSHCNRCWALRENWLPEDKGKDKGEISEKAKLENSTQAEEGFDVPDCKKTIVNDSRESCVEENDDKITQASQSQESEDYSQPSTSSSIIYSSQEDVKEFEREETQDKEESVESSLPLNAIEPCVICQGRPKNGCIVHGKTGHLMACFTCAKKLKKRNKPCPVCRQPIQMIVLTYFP
* hit, by the source's call; ? = inconclusive; . = no result shown.

SMILES	MPTP inh	CSC inhib	Beta cell apopt	Calb FLC	Mdm2 MdmX PPI
Oc1ccccc1N=Nc1ccccc1O	3.9	.	.	93.8*	.
COc1cc(NC(=O)Nc2nc(C(N)C3CCCCC3)cs2)cc(OC)c1OC (stereo unspecified)	1.0	.	.	.	.
O=C(NC(=S)Nc1cccc(Cl)c1N1CCCCC1)c1cccs1	4.0	99.3*	12.2	43.5	34.2
COc1cccc(COC(=O)C2CCN(S(=O)(=O)c3ccc(F)cc3)CC2)c1OC	-2.3	.	.	.	1.8
O=C(NCC1CCCO1)c1cc2n(n1)C(C(F)(F)F)CC(c1ccc(Br)cc1)N2 (stereo unspecified)	1.1	0.7	-29.6	92.8*	12.7
CCOc1cc(/C=C\c2[nH]c(=O)[nH]c(=O)c2[N+](=O)[O-])ccc1OC(C)CC (stereo unspecified)	.	77.8*	-1.0	20.7	26.9
Cc1occc1C(=O)N/N=C/c1ccc2c(c1)OCO2	2.5	48.9	76.1*	-23.1	-71.3
CC(C)n1cc(/C=C2\NC(=O)N(c3cccc(Cl)c3)C2=O)c2ccccc21	1.6	39.9	-6.2	12.9	39.9
N/C(Cc1nc(-c2ccc(Br)cc2)cs1)=N\O	0.4	-7.2	-4.3	98.7*	-11.2
COc1cc(N=Nc2ccc3ccccc3c2)ccc1O	3.7	93.0*	-4.8	24.6	-131.2
CC(=O)Nc1ccc(-c2csc(NC(=O)Cc3ccccc3F)n2)cc1	-1.1	90.0*	-4.3	-0.3	-8.9
CCOC(=O)C1=C[C@@H](c2ccccc2)N(S(=O)(=O)c2ccc(C)cc2)[C@H]1c1ccc(F)cc1	0.6	.	.	.	.
CCn1c(=S)[nH]c2scc(-c3cccs3)c2c1=O	2.4	.	.	79.8*	.
CCc1ccc(S(=O)(=O)c2n[nH]n3c2nc(=O)c2ccccc23)cc1	32.9	24.7	2.6	35.0	-3.8
O=C(Nc1ccc(N2CCN(C(=O)c3ccc(Cl)cc3)CC2)cc1)c1cccnc1	-1.7	-0.3	104.0*	1.3	25.0
Nc1cc(Cl)ccc1Oc1ccc2ccccc2c1	2.9	83.2*	9.0	-7.7	-5.9
Cc1ccc(CN2CCSc3ccc(C(=O)NCc4ccco4)cc32)cc1	6.9	83.6*	-6.1	-3.8	30.0
CCOc1cc(OCC)cc(C(=O)N2CCC[C@H]2C(=O)N2CCC[C@H]2C(=O)N(C)Cc2ccccc2)c1	-0.4	.	.	.	.
CCC(=O)Nc1sc(Cc2ccc3c(c2)OCO3)c(C)c1C(N)=O	2.2	7.8	-13.4	10.1	4.4
O=C(Nc1cccnc1)c1cccnc1	-1.3	0.9	104.9*	26.1	-9.1
COc1ccc(-n2cc(-c3ccc(OC(F)F)cc3)[n+]3c2CCCCC3)cc1	2.5	-9.4	102.6*	-23.0	-32.4
Cc1ccc(S(=O)(=O)/N=C(/c2ccccc2)N2CCOCC2)c(C)c1	-1.3	-6.7	.	81.2*	-14.9
CC(=O)Nc1ccc(-c2csc(NC(=O)Cc3cccc(F)c3)n2)cc1	-3.3	90.4*	9.8	-3.6	17.6
Cc1cc(C)nc(N/N=C2/CCCC/C2=C\c2ccccc2)n1	-0.2	3.7	77.8*	-1.8	9.4
CC(=O)c1cccc(NC(=O)c2cc(-c3ccncc3)nc3ccccc23)c1	0.7	3.4	4.5	.	36.9
SMILES	MPTP inh	CSC inhib	Beta cell apopt	Calb FLC	Mdm2 MdmX PPI
Cc1nn(C(=O)c2cc([N+](=O)[O-])ccc2Cl)c(C)c1Br	-0.1	-2.0	-6.9	1.6	-16.3
Cc1ccc(C(=O)CSC2=C(C#N)C(c3ccco3)C3=C(CC(C)(C)CC3=O)N2)cc1 (stereo unspecified)	1.4	97.2*	6.7	5.0	22.3
Oc1c(CN2CCOCC2)cc(COCc2ccccc2)c2cccnc12	-3.1	48.3	97.6*	82.6*	.
CN(C)C(CNS(=O)(=O)c1ccc2ccccc2c1)c1ccccc1 (stereo unspecified)	-1.5	81.6*	1.1	-2.1	-9.2
Oc1ccc(N=Nc2c(O)ccc3ccccc23)cc1	45.8	77.6*	21.2	24.9	16.1
O=C([O-])c1cc(-c2ccccc2)cc(-c2ccccc2)[n+]1Cc1ccccc1	.	-0.1	122.4*	0.9	17.3
Cc1cc(C)cc(-n2c(C)cc(/C=C3\C(=N)N4N=C(CC(C)C)SC4=NC3=O)c2C)c1	19.3	103.5*	11.7	46.9	7.8
O=C(NCc1ccccc1)C(c1ccc(-c2ccccc2)cc1)n1c(=O)c(-c2ccco2)nc2ccccc21 (stereo unspecified)	0.5	.	.	.	.
CN(CC(=O)NC(=O)NC1CCCCC1)CC(=O)Nc1ccc(Cl)cc1	-0.7	-6.0	3.8	.	-8.4
CCCN(C)C1CN(Cc2cn(Cc3ccc(C)cc3)nn2)S(=O)(=O)C1 (stereo unspecified)	0.2	.	.	.	.
CN1CCN(c2ncnc3c2[nH]c2ccc(F)cc23)CC1	-5.6	-3.9	2.2	1.4	19.5
O=C(O)c1cccc(Nc2nc3ccccc3nc2NS(=O)(=O)c2ccccc2)c1	-0.5	-11.1	-0.8	.	30.5
NC(=O)c1c(NC(=O)c2ccccc2F)sc2c1CCCC2	-1.1	-9.2	-3.5	81.7*	-188.5
CC(=O)Nc1ccc(S(=O)(=O)N(C)CC(=O)OC(C)C(=O)NC2CCCCC2)cc1 (stereo unspecified)	1.5	-4.6	-2.9	-2.3	-2.6
O=C(N/N=C/C(Br)=C/c1ccccc1)c1cnccn1	0.4	14.2	-8.1	-6.1	20.8
C[C@@H]1CN([C@H](C)CO)C(=O)c2cc(Br)cnc2O[C@H]1CN(C)C(=O)CC1CC1	0.4	.	.	.	.
CC(=O)Nc1cccc(Oc2nc(NC(C)C)nc3cc(-c4ccccc4)sc23)c1	0.0	.	.	.	.
COc1ccc(C(=O)NCCN2CCOCC2)c(OC)c1OC	-0.4	6.4	-4.5	70.2*	-18.9
COc1cccc(-c2nc(NC(C)C)c3ccccc3n2)c1O	32.6	37.4	.	85.5*	30.9
Cc1ccc(S(=O)(=O)N2C[C@@H]3[C@H]4CC[C@H](C4)[C@@H]3[C@@H](C)[C@H]2c2ccn(Cc3ccccc3)c2)cc1	-2.1	.	.	.	26.0
Cc1ccc2nc(N(CCN(C)C)C(=O)c3cc(Cl)sc3Cl)sc2c1	0.3	.	3.0	-35.8	-19.6
Cc1cccc(-c2nc3ccccc3c(=O)n2NC(=O)/C=C/c2ccc([N+](=O)[O-])cc2)c1	5.3	4.8	0.5	116.6*	8.7
COc1c(C)cccc1C(=O)Nc1ccc(N2CCN(C(=O)c3ccccc3C)CC2)cc1	-1.1	33.5	-6.6	.	47.3
COc1ccc(-c2nc(-c3ccncc3)no2)cc1OC	0.0	-1.0	-1.7	102.2*	-25.6
COC(=O)C1(C(=O)OC)C2CCCCC2N(S(=O)(=O)c2ccc(C)cc2)[C@@H]1CC(C)=O (stereo partly specified)	-0.4	.	.	.	.
O=C(N/N=C/c1ccc(Cl)cc1Cl)c1n[nH]c2c1CCCC2	1.1	-1.9	10.2	0.9	-57.2
